# In article PMC7862700, “An all-to-all approach to the identification of sequence-specific readers for epigenetic DNA modifications on cytosine”:
# How the values were obtained:
# Experiment in all cases: DAPPL (digital affinity profiling via proximity ligation, sequencing); 10 mM Tris-HCl pH 7.5, 50 mM NaCl, 1 mM DTT, 4% glycerol, room temperature, 30 min; GST-TFs on glutathione beads, 16-mer random dsDNA library, 0.1% formaldehyde crosslink after washing; high values mean tight binding
# FLI1 = target: T1, FLI1 (Homo sapiens, UniProt Q01543 1-452); conditions: protein: recombinant; tags: N-terminal GST; dsDNA, one strand shown
# T1 sequence: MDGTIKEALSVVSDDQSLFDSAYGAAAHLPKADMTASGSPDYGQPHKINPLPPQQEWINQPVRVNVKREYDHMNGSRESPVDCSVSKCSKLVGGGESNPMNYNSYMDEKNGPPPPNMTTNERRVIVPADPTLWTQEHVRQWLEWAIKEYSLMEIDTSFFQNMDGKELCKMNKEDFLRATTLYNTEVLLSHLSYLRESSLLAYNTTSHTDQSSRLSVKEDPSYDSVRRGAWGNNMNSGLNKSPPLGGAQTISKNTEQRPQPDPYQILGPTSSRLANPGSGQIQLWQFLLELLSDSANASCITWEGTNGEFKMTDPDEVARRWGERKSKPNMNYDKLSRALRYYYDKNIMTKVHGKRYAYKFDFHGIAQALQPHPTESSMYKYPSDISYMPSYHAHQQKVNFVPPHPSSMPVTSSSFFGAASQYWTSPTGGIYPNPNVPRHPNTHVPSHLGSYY
# Outline: (§1)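 Beads coated with glutathione captured GST-fused human transcription factors that had been expressed in yeast, and the factors were then given DNA barcodes and pooled with a tag-only sample. The pools were incubated with 200 nmole of a random double-stranded 16-mer DNA library in Tris/NaCl/DTT/glycerol buffer for 30 min at room temperature, washed, crosslinked with 0.1% formaldehyde and proximity-ligated with BsaI/T4 ligase at 37 °C for 1 h. PCR amplification and Illumina NextSeq500 sequencing came last. Binding signal is each hexamer's read frequency for a factor divided by its frequency for the tag-only sample.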
# ELK1 = target: T2, ELK1 (Homo sapiens, UniProt P19419 1-428); conditions: protein: recombinant; tags: N-terminal GST; dsDNA, one strand shown
# T2 sequence: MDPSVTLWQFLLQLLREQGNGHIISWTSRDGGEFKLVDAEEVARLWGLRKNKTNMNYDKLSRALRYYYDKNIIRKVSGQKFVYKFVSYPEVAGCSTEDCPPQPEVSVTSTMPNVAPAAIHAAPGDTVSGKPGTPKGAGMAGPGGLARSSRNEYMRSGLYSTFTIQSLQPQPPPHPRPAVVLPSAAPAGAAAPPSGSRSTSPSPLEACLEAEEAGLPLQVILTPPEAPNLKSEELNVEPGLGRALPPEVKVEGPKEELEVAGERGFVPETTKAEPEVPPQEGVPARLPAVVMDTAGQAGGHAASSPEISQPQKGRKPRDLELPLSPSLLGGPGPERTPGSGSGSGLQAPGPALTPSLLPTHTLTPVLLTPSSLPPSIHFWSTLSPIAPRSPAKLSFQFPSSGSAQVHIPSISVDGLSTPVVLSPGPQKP
# Outline: as §1
# GABPA = target: T3, GABPA (Homo sapiens, UniProt Q06546 1-454); conditions: protein: recombinant; tags: N-terminal GST; dsDNA, one strand shown
# T3 sequence: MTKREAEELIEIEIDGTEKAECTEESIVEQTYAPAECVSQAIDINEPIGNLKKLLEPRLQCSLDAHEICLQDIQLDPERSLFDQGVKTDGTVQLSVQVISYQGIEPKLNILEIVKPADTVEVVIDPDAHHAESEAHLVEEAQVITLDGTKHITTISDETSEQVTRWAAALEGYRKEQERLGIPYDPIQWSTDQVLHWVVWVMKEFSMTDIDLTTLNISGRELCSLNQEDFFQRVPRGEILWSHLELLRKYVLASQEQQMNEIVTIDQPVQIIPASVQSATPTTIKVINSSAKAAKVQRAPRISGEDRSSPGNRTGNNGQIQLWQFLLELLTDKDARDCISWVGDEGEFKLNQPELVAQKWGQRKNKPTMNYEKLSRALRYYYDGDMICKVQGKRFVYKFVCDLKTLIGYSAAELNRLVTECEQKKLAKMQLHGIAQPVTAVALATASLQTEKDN
# Outline: as §1
# ERG = target: T4, ERG (Homo sapiens, UniProt P11308 1-479); conditions: protein: recombinant; tags: N-terminal GST; dsDNA, one strand shown
# T4 sequence: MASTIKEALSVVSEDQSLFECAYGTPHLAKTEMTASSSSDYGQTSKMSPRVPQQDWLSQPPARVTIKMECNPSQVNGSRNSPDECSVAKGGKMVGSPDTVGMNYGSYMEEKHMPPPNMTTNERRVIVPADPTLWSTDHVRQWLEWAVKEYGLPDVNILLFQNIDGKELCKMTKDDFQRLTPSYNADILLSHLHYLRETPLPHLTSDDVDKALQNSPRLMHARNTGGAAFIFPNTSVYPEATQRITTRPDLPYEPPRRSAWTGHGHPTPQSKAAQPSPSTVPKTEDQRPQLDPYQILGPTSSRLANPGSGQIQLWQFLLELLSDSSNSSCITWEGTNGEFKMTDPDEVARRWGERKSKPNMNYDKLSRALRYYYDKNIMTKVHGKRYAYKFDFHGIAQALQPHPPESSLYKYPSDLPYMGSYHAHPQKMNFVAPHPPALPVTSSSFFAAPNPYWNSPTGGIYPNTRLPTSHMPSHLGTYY
# Outline: as §1
# ELF1 = ELF1 (Homo sapiens, UniProt P32519 1-619); conditions: protein: recombinant; tags: N-terminal GST; dsDNA, one strand shown
# Sequence of ELF1 (P32519 whole entry): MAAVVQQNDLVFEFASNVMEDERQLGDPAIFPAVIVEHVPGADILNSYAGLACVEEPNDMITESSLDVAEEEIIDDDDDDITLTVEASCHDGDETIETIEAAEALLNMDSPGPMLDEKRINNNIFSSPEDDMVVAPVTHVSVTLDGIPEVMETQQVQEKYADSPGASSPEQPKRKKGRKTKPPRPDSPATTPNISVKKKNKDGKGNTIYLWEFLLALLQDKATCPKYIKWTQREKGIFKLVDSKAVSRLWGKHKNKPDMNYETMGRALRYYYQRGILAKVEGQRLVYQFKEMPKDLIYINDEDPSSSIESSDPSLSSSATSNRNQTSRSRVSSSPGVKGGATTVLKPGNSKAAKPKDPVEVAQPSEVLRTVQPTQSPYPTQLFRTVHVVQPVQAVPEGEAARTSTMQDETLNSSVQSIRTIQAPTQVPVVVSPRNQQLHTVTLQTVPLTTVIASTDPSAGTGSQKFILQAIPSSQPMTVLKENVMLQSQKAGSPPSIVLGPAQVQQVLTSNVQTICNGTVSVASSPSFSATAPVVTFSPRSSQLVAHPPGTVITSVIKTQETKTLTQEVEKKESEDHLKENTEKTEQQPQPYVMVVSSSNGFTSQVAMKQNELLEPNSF
# Outline: as §1
# EHF = target: T5, EHF (Homo sapiens, UniProt Q9NZC4 1-300); conditions: protein: recombinant; tags: N-terminal GST; dsDNA, one strand shown
# T5 sequence: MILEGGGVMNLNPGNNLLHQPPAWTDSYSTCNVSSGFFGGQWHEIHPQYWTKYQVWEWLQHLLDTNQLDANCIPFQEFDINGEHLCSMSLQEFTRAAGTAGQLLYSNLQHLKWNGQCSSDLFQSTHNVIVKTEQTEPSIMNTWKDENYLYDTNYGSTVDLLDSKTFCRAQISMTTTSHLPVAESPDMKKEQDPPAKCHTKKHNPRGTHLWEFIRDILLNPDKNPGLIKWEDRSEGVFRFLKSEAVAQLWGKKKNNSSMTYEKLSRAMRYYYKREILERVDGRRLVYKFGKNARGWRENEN
# Outline: as §1
# SPI1 = SPI1 (Homo sapiens, UniProt P17947 1-270); conditions: protein: recombinant; tags: N-terminal GST; dsDNA, one strand shown
# Outline: as §1
# SPIB = SPIB (Homo sapiens, UniProt Q01892 1-262); conditions: protein: recombinant; tags: N-terminal GST; dsDNA, one strand shown
# Sequence of SPIB (Q01892 whole entry): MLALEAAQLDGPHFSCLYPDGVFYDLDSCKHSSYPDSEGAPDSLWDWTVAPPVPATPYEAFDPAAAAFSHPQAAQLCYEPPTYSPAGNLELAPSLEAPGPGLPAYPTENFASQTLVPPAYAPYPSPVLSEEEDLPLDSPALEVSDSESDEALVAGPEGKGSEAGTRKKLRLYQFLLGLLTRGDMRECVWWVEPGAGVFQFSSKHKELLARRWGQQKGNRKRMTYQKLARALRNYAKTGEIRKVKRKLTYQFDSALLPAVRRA
# Outline: as §1
# ELK3 = target: T6, ELK3 (Homo sapiens, UniProt P41970 1-407); conditions: protein: recombinant; tags: N-terminal GST; dsDNA, one strand shown
# T6 sequence: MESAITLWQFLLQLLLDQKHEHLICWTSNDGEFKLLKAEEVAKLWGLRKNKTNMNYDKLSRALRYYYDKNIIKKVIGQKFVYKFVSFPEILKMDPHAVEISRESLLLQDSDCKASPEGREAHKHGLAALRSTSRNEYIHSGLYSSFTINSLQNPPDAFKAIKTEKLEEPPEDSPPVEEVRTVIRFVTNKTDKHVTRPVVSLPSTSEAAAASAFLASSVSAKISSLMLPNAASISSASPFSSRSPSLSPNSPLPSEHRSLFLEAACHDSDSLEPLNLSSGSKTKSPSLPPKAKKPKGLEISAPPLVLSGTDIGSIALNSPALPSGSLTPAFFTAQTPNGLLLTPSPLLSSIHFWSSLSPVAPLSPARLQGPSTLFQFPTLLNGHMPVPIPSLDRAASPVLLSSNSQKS
# Outline: as §1
# FEV = target: T7, FEV (Homo sapiens, UniProt Q99581 1-238); conditions: protein: recombinant; tags: N-terminal GST; dsDNA, one strand shown
# T7 sequence: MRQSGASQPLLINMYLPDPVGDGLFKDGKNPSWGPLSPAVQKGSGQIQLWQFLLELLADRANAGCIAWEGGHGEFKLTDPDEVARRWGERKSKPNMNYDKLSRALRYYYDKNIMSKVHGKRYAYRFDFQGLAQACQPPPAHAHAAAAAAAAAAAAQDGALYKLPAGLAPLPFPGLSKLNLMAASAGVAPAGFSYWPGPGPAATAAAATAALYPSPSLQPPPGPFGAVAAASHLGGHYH
# Outline: as §1
# ETV5 = ETV5 (Homo sapiens, UniProt P41161 1-510); conditions: protein: recombinant; tags: N-terminal GST; dsDNA, one strand shown
# Sequence of ETV5 (P41161 whole entry): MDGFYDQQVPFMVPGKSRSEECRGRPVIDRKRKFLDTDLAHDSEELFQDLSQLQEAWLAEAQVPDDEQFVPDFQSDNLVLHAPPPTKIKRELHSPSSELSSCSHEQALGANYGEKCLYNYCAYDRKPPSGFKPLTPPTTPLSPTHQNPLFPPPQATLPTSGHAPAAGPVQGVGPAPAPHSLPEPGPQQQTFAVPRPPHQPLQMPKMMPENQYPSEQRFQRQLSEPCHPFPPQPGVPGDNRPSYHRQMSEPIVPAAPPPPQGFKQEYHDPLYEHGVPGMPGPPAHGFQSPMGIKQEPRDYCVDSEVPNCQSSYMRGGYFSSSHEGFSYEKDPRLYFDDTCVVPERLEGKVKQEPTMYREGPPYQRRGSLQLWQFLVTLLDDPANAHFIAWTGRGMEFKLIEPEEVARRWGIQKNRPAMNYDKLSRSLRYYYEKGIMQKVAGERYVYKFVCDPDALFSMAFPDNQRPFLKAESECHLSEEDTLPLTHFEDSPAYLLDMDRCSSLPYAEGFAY
# Outline: as §1
# HSF1 = HSF1 (Homo sapiens, UniProt Q00613 1-529); conditions: protein: recombinant; tags: N-terminal GST; chain copies: 3; dsDNA, one strand shown
# Sequence of HSF1 (Q00613 whole entry): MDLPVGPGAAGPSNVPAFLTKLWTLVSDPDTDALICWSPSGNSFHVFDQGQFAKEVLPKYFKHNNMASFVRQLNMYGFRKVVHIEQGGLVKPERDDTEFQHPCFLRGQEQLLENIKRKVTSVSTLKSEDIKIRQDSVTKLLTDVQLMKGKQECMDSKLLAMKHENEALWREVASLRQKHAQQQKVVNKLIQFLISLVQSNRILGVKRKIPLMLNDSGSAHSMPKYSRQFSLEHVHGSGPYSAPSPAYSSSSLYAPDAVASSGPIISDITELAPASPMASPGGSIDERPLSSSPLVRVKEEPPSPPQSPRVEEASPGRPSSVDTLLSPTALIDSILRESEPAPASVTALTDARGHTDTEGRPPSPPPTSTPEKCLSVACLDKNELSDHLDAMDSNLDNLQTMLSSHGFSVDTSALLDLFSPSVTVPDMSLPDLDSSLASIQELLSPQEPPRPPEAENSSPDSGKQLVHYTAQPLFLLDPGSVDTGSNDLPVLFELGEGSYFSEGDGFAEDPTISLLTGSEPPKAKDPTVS
# Outline: as §1
# SPIC = target: T8, SPIC (Homo sapiens, UniProt Q8N5J4 1-248); conditions: protein: recombinant; tags: N-terminal GST; dsDNA, one strand shown
# T8 sequence: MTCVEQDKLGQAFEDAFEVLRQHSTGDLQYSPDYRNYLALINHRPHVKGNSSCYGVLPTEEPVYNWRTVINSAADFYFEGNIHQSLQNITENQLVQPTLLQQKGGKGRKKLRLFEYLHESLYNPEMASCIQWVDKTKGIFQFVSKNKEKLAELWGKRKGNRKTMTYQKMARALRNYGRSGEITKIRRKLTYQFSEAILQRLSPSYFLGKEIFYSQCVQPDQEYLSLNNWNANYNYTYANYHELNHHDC
# Outline: as §1
# ELF4 = ELF4 (Homo sapiens, UniProt Q99607 1-663); conditions: protein: recombinant; tags: N-terminal GST; dsDNA, one strand shown
# Sequence of ELF4 (Q99607 whole entry): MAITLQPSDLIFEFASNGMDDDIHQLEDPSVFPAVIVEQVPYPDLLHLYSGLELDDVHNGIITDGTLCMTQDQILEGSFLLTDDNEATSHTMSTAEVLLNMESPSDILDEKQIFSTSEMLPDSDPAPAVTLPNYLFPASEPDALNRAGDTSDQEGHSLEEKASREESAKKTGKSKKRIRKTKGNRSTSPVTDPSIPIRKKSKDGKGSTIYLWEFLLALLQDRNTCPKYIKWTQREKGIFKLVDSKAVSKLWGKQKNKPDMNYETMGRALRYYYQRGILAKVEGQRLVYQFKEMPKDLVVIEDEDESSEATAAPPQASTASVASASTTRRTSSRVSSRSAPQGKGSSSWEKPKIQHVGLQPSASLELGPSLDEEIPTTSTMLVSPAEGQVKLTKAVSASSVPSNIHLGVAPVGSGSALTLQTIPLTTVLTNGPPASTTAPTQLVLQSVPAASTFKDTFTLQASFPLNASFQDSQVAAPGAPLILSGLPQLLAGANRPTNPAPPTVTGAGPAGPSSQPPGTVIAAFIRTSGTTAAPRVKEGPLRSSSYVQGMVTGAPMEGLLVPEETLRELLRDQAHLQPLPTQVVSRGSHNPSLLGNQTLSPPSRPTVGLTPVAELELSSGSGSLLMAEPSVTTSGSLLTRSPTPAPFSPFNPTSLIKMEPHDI
# Outline: as §1
# ELK4 = target: T9, ELK4 (Homo sapiens, UniProt P28324-2 1-405); conditions: protein: recombinant; tags: N-terminal GST; dsDNA, one strand shown
# T9 sequence: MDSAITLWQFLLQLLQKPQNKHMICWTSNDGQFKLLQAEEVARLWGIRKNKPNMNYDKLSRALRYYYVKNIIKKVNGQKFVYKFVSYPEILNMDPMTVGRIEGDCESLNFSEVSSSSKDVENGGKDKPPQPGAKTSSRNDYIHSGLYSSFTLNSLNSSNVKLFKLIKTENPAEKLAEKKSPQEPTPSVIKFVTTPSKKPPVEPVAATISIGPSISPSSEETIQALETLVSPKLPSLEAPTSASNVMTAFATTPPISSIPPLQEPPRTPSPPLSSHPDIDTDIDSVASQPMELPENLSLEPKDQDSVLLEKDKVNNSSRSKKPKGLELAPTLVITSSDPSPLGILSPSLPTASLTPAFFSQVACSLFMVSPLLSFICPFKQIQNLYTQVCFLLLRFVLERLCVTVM
# Outline: as §1
# ETV2 = target: T10, ETV2 (Homo sapiens, UniProt O00321 1-342); conditions: protein: recombinant; tags: N-terminal GST; dsDNA, one strand shown
# T10 sequence: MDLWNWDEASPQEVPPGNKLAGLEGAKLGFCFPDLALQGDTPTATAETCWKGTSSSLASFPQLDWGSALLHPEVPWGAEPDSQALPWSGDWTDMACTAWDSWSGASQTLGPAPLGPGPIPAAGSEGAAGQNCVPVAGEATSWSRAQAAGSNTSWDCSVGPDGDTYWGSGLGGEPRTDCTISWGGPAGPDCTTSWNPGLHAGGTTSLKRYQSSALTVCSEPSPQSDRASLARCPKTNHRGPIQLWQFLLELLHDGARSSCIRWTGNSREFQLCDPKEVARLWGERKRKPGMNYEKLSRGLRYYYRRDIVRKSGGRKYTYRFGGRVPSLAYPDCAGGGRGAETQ
# Outline: as §1
# ELF3 = target: T11, ELF3 (Homo sapiens, UniProt P78545 1-371); conditions: protein: recombinant; tags: N-terminal GST; dsDNA, one strand shown
# T11 sequence: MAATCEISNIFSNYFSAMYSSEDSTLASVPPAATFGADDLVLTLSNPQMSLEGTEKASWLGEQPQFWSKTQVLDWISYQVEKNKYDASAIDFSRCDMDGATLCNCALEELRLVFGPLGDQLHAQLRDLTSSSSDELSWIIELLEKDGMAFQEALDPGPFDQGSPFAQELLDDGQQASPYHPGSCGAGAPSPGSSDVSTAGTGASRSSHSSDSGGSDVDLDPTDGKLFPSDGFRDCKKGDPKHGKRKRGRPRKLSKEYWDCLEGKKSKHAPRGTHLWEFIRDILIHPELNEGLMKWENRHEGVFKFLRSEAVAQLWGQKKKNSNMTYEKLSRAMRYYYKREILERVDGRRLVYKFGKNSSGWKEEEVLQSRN
# Outline: as §1
# CRX = CRX (Homo sapiens, UniProt O43186 1-299); conditions: protein: recombinant; tags: N-terminal GST; dsDNA, one strand shown
# Sequence of CRX (O43186 whole entry): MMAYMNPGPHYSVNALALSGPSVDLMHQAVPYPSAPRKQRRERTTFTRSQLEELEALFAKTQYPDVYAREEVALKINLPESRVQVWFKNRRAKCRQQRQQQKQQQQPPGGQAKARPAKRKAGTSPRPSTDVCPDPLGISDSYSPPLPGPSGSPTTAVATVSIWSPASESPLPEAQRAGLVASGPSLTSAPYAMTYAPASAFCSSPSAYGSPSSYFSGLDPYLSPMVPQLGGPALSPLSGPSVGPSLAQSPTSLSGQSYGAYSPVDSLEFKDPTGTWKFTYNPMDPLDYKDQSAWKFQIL
# Outline: as §1
# ETV1 = ETV1 (Homo sapiens, UniProt P50549 1-477); conditions: protein: recombinant; tags: N-terminal GST; dsDNA, one strand shown
# Sequence of ETV1 (P50549 whole entry): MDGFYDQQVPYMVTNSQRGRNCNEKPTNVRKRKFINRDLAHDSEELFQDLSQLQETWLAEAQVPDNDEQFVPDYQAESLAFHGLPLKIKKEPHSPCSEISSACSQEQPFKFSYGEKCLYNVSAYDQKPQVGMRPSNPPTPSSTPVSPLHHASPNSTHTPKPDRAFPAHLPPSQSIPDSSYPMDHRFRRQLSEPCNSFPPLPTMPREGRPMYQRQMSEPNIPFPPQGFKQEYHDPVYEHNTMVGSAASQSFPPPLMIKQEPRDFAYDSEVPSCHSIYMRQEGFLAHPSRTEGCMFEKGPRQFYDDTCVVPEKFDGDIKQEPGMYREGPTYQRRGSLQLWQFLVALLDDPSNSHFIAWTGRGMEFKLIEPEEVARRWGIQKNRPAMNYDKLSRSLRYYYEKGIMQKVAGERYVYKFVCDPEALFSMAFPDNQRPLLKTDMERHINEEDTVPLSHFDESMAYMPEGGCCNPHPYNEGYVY
# Outline: as §1
sequence,measurement,setting,value
TAGCTC,binding signal,FLI1,"1.17 fold enrichment (6-mer frequency, TF over GST control)"
same,binding signal,ELK1,"1.13 fold enrichment (6-mer frequency, TF over GST control)"
same,binding signal,GABPA,"1.2 fold enrichment (6-mer frequency, TF over GST control)"
same,binding signal,ERG,"1.11 fold enrichment (6-mer frequency, TF over GST control)"
same,binding signal,ELF1,"1.18 fold enrichment (6-mer frequency, TF over GST control)"
same,binding signal,EHF,"1.25 fold enrichment (6-mer frequency, TF over GST control)"
same,binding signal,SPI1,"1.21 fold enrichment (6-mer frequency, TF over GST control)"
same,binding signal,SPIB,"1.05 fold enrichment (6-mer frequency, TF over GST control)"
same,binding signal,ELK3,"1.28 fold enrichment (6-mer frequency, TF over GST control)"
same,binding signal,FEV,"1.19 fold enrichment (6-mer frequency, TF over GST control)"
same,binding signal,ETV5,"1.25 fold enrichment (6-mer frequency, TF over GST control)"
same,binding signal,HSF1,"1.24 fold enrichment (6-mer frequency, TF over GST control)"
same,binding signal,SPIC,"1.19 fold enrichment (6-mer frequency, TF over GST control)"
same,binding signal,ELF4,"1.22 fold enrichment (6-mer frequency, TF over GST control)"
same,binding signal,ELK4,"1.26 fold enrichment (6-mer frequency, TF over GST control)"
same,binding signal,ETV2,"1.37 fold enrichment (6-mer frequency, TF over GST control)"
same,binding signal,ELF3,"1.17 fold enrichment (6-mer frequency, TF over GST control)"
same,binding signal,CRX,"1.46 fold enrichment (6-mer frequency, TF over GST control)"
same,binding signal,ETV1,"1.21 fold enrichment (6-mer frequency, TF over GST control)"
